According to ChEMBL document CHEMBL3988442, “University of Dundee, Small-Polar-MMV Screening Library” (2021):
Screen size: about 65,000 compounds; about 65 (0.1%) showed an effect of 50% or more. Shown is part of a subset that was picked to be rich in strong results.

These compounds were tested against Tryptophan--tRNA ligase (Mycobacterium tuberculosis (strain ATCC 25618 / H37Rv)) (UniProt P9WFT3) (assay: Biochemical assay for Mt-TrpRS). Settings: 10 µM.
Sequence of Tryptophan--tRNA ligase (Mycobacterium tuberculosis (strain ATCC 25618 / H37Rv)) (P9WFT3 whole entry): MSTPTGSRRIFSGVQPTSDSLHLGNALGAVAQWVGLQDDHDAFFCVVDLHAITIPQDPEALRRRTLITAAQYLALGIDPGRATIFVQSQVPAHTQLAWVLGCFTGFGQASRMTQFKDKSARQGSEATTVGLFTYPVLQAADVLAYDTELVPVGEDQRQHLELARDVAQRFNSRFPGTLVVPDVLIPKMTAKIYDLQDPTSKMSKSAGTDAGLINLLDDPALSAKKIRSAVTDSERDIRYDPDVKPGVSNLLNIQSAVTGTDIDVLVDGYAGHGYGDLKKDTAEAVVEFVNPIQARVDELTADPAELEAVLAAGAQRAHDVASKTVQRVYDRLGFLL
Type: functional
Parameters: scale not given: direction of the effect not stated beside the values
Work on Cc1nnc(NC(=O)CN(C)C2CCCN(c3cccnn3)C2)s1 (stereo unspecified) yielded a Percent Effect of -2.71%. CCc1noc(C)c1C(=O)N1CCCC1Cn1nc(C)cc1C (stereo unspecified) was tested, and the Percent Effect was 1.85%. COc1cccc(S(=O)(=O)NC(=O)C2CC(c3ccccc3)=NO2)c1 (stereo unspecified) was tested, and the Percent Effect was 0.405%. Cc1cc(CN2CCN(C(=O)NCc3ccco3)CC2)no1 gave a Percent Effect of 70.1%. Work on COc1ccc(C(=O)N2CCO[C@H]3[C@@H](OCC4CC4)CC[C@@H]32)cc1F yielded a Percent Effect of -0.755%. O=C1CO[C@@H]2CN(S(=O)(=O)c3ccccc3)C[C@H]2N1CC1CC1 was tested, and the Percent Effect was 4.3%. Compound CC(C)C(NC(=O)C1CCCC1)c1cc(O)nc(-c2cccnc2)n1 (stereo unspecified) has a Percent Effect of 65.2%. For C=C1C(C)(C)[C@H]2CC[C@]1(C(=O)N1CCC(n3cc(CCO)nn3)CC1)C2, the Percent Effect was 1.01%. CC(C)CC(=O)N1C[C@H]2CCCN(S(=O)(=O)c3ccc(Cl)s3)[C@H]2C1 was tested, and the Percent Effect was -3.18%. With CNC(=O)c1nc(CN2CCOC(C(F)(F)F)C2)no1 (stereo unspecified) the Percent Effect was 69.6%. CNC(=O)[C@@]12CCO[C@@H]1CCN(Cc1cccc(C)c1)C2 gave a Percent Effect of -2.81%. Work on O=C(C1=CCCC1)N1CCO[C@H]2[C@@H](OCC3CC3)CC[C@@H]21 yielded a Percent Effect of 0.105%. O=C(C1CCC1)N1C[C@H]2CNC[C@H]2C1 showed a Percent Effect of 9.01%. In the case of CSC1=Nc2c(cnn2-c2cccc(Cl)c2)C2=NCCCN12, the Percent Effect is reported as 1.3%. C=C(C)CN(CC)C(=O)c1cc(F)ccc1N1CCN(C)CC1 showed a Percent Effect of 1.96%. CC(C)c1nc(C2CCCN2C(=O)c2cnns2)no1 (stereo unspecified) gave a Percent Effect of -5.71%. With Cc1ccc(N2CC[C@H]3OCC[C@@]3(C(=O)N3CCCC3)C2)nn1 the Percent Effect was 1.02%. c1cnc(-c2nc(CN3CCCC(Cn4cncn4)C3)cs2)nc1 (stereo unspecified) was tested, and the Percent Effect was -1.17%. CN(Cc1nnc2n1CCC2)C(=O)c1ccc2c(c1)OCCO2 showed a Percent Effect of 69.5%. In the case of CC(=O)c1cccc(NC(=O)N(CC(F)F)C2CC2)c1, the Percent Effect is reported as 4.27%. CCCc1noc(CN2CCN(c3nccs3)CC2)n1 showed a Percent Effect of 2.03%. For Cc1nc(CN(Cc2cccs2)C2CCS(=O)(=O)C2)oc1C (stereo unspecified), the Percent Effect was 1.07%. Compound Cc1ccccc1C1(C(=O)NCCN2CCCC2)CCOCC1 has a Percent Effect of 1.49%. COc1ccccc1OCCc1nnc(NC(=O)C2CC23CCC3)s1 (stereo unspecified) was tested, and the Percent Effect was 72.7%. In the case of O=C(NCC1=CCCCC1)C(c1cccnc1)N1CCOCC1 (stereo unspecified), the Percent Effect is reported as -0.187%. CC(C)N1[C@H](CN2CCCC2)C[C@@H]2CN(C(=O)c3ccoc3)CC[C@@H]21 showed a Percent Effect of 0.0969%. Cc1ncsc1C(=O)NC1CCN(CCCC#N)CC1 was tested, and the Percent Effect was -4.15%. Compound CN(C)c1ncccc1CNC(=O)N1CCCC1CN1CCCCC1 (stereo unspecified) has a Percent Effect of -0.719%. Cc1noc(CN(Cc2cccs2)C2CCS(=O)(=O)C2)n1 (stereo unspecified) gave a Percent Effect of -5.5%. Work on COc1ccc(CN2C[C@@H]3CN(S(=O)(=O)C4CC4)C[C@@H]3C2=O)cc1 yielded a Percent Effect of 2.34%. With COCCNC(=O)Cn1ccc2sc(C)cc2c1=O the Percent Effect was 0.44%.
